PubChem BioAssay AID504465 (National Center for Advancing Translational Sciences (NCATS), 2011)
Hit rate of the full screen: of about 2,100 compounds, about 210 (10%) were called active. Another 53% or so got no clear call; they are omitted. Calls come from the whole dose curve; as a rule, active = well fitted inhibition curve with a large enough effect; inconclusive = small, poorly fitted or top-dose-only effect, or effect the other way; inactive = no such curve, though single readings can be large or run the other way. Some of the results follow. A call without a number means that no potency is given here.

Assay: IN Cell qHTS Assay for Inhibitors of the mTORC1 Signaling Pathway in MEF (Tsc2-/-, p53-/-) Cells: Sytravon; note: nearly all actives have a fitted effect of over 60% in size
Conditions: phospho-rpS6 immunofluorescence, 24 h; series mostly up to 38.3 µM
In short: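 Tsc2-/-, p53-/- MEFs (empty-vector) treated with compound 24 h at 37 degree Celsius, then fixed and stained for phospho-rpS6 Ser235/236 (Alexa-488) plus Hoechst. Reported as % positive cells, thresholds set against 7.5 nM rapamycin and DMSO wells.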
Potency is the fitted concentration of half-maximal effect.

Structure (SMILES)	Potency
CCCCN(CC)CCCNC(=O)c1ccc2c(c1)N(Cc1ccc(C)cc1)C(=O)c1ccccc1S2	inactive
Clc1cccc(-n2ncc3c(NC4CCCCC4)ncnc32)c1	inactive
COc1ccc(-c2nc(S(=O)(=O)c3ccc(C)cc3)c(N3CCCCC3)o2)cc1	13.1 µM (active)
COc1ccc(NC(=O)CSCc2cnn(-c3ccccc3)c2-n2cccc2)cc1	inactive
Cc1ccc(CN2C(=O)C(O)(CC(=O)c3ccc(C)cc3)c3ccccc32)cc1 (stereo not drawn)	16.5 µM (active)
O=S(=O)(c1ccccc1)c1nc(-c2cccc(Cl)c2)oc1N1CCOCC1	9.27 µM (active)
COc1ccc(NC(=O)C2CCCN(S(=O)(=O)c3cccc4nonc34)C2)cc1Cl (stereo not drawn)	inactive
Cc1cc(C)cc(NC(c2cccc(Cl)c2)c2nnc(-c3ccccc3)o2)c1 (stereo not drawn)	inactive
CCc1c(C)nc2nc(-c3ccccc3)nn2c1NCc1ccc(C)cc1	inactive
CCOC(=O)C1CCCN(C(=O)Cn2c(=O)cc(C)c3c(C)nn(C)c32)C1 (stereo not drawn)	inactive
Cc1cc(C)c(NS(=O)(=O)c2ccc(-c3cnc(C4CC4)o3)cc2)c(C)c1	11.7 µM (active)
CCc1ccc(CNC(=O)c2ccc(NC(=O)N3CCCCc4ccccc43)cc2)cc1	inactive
Cc1ccc(Cl)cc1-n1ncc2c(NC3CCCCCC3)ncnc21	inactive
CSc1cccc(NC(=O)Cn2cnc(S(=O)(=O)N3CCCC3)c2)c1	inactive
COc1ccc(C)cc1NC(=O)c1cc(S(=O)(=O)N2CCN(c3cccc(C)c3C)CC2)ccc1F	inactive
Cc1ccc(CN(Cc2ccco2)C(=O)COc2c(C)cc(C)cc2C)cc1	inactive
CC(C)c1ccc(NC(=O)c2cc(S(=O)(=O)NCCc3ccccc3)ccc2F)cc1	inactive
COc1ccc(NC(=O)CCn2cnc3onc(-c4ccc(F)cc4)c3c2=O)cc1OC	inactive
CCOc1ccc(-c2c(C)nn3c(C)c(C(=O)Nc4cccc(Cl)c4C)cnc23)cc1OCC	inactive
COc1cc(NC(=O)Cn2nc(C(F)(F)F)c3c2CCCC3)c(OC)cc1Cl	inactive
CCCc1ccc(NC(=O)C2CCN(c3cnccn3)CC2)cc1	inactive
CC1=Nc2cc(C(=O)NC3CCCC3)ccc2Sc2ccc(Br)cc21	inactive
CC(C)Cc1cc(C(=O)NCc2ccc(Cl)cc2)no1	inactive
CC(C)CCN(C(=O)Nc1ccc(Cl)c(Cl)c1)C1CCN(C(C)C)CC1	inactive

Structure (SMILES)	Potency
Cc1ccc(Cl)cc1N1CCN(C(=O)c2ccc3c(c2)N(Cc2ccc(F)cc2)CCS3)CC1	inactive
CCOc1ccc(-c2nnc(SCC(=O)Nc3cccc(OC)c3)nc2-c2ccc(OCC)cc2)cc1	inactive
Cc1cccc(CC(=O)Nc2ccc3nc(N4CCC(C)CC4)cc(C)c3c2)c1	inactive
CC(C)(C)C1CCc2c(sc(NC(=O)c3cccc(Cl)c3)c2C(N)=O)C1 (stereo not drawn)	7.36 µM (active)
Cc1cccc(NC(=O)c2ccc(F)c(S(=O)(=O)NCc3ccc4c(c3)OCO4)c2)c1	inactive
Cc1ccc(NC(=O)c2nc(S(=O)(=O)Cc3cccc(C)c3)ncc2Cl)cc1	6.56 µM (active)
Cc1nc(-c2ccc(F)cc2)sc1CCNC(=O)C(=O)Nc1ccc2c(c1)OCCO2	inactive
CCC1=Nc2cc(C(=O)NC3CCC(C)CC3)ccc2Sc2ccc(C)cc21 (stereo not drawn)	inactive
O=C(NCC1CCN(Cc2cccc(Cl)c2)CC1)Nc1ccc(F)c(Cl)c1	inactive
Cc1ccc(S(=O)(=O)N2CCc3cc(C(=O)Nc4ccc(C(F)(F)F)cc4)ccc32)cc1	inactive
CC1CCn2c(nc3cc(C(=O)NCc4ccccc4)ccc32)C1 (stereo not drawn)	inactive
CCS(=O)(=O)c1oc(-c2ccc(F)cc2)nc1S(=O)(=O)c1ccc(Br)cc1	2.93 µM (active)
Cc1cccc(C(CC(=O)NCC2(c3ccccc3)CCCC2)c2ccccc2)c1O (stereo not drawn)	inactive
COc1ccc(NC2=C(c3ccc(C(F)(F)F)cc3)C(=O)c3ccccc32)cc1	inactive
COc1ccc2c(c1)c(=O)c(S(=O)(=O)c1ccc(Cl)cc1)cn2C	inactive
COc1ccccc1C(=O)Nc1ccc2nc(N3CCC(C)CC3)cc(C)c2c1	inactive
Cc1ccc(NC(=O)c2cc(S(=O)(=O)N3CCc4ccccc43)ccc2F)cc1Cl	inactive
Cc1ccc(-c2nc(N3CCCC(C)C3)c3ccccc3n2)cc1 (stereo not drawn)	inactive
O=S(=O)(NCC(c1ccco1)S(=O)(=O)c1cccs1)c1ccc(Cl)cc1 (stereo not drawn)	inactive
O=C1CC(c2c(F)cccc2Cl)c2c(ccc3ccccc23)N1 (stereo not drawn)	inactive
CCN(CC)CCn1c(=N)n(CC(O)COc2ccccc2C)c2ccccc21 (stereo not drawn)	5.85 µM (active)
COc1cc(OC)cc(C(=O)Nc2cc3nn(-c4ccccc4)nc3cc2Cl)c1	inactive
C=CCc1cccc2cc(-c3nc4ccc(C)cc4[nH]3)c(=O)oc12	inactive
Cc1ccc(C2c3c(-c4cc(C)ccc4O)n[nH]c3C(=O)N2Cc2ccco2)cc1 (stereo not drawn)	inactive

Structure (SMILES)	Potency
CCOc1ccc(N(C(=O)Cn2nnc3ccccc32)C(C(=O)NCc2ccccc2)c2ccc(OC)cc2)cc1 (stereo not drawn)	inactive
CCCCN(C)CCNC(=O)Cn1ncc2c3ccccc3n(CCC)c2c1=O	inactive
CCOc1ccc(NC(=O)CSc2oc(-c3ccc(F)cc3)nc2S(=O)(=O)c2ccc(C)cc2)cc1	2.33 µM (active)
COc1ccc(N2CCN(Cc3nc(-c4ccc(C)cc4)no3)CC2)cc1	inactive
COc1ccc(CNC(=O)c2cc(-c3ccc(OC)c(OC)c3)nc3n[nH]c(-c4ccc(C)cc4)c23)cc1	14.7 µM (active)
O=C(NCc1ccccc1Cl)C1CCCN(c2nc3ccccc3n3cccc23)C1 (stereo not drawn)	inactive
COc1ccc(Oc2nc3c(C)cccn3c(=O)c2/C=C(\C#N)c2nc3ccccc3[nH]2)cc1	inactive
O=C(Nc1ccc(F)c(Cl)c1)c1cc(S(=O)(=O)N2CCc3ccccc3C2)ccc1F	inactive
Cc1ccccc1CS(=O)(=O)c1ncc(Cl)c(C(=O)Nc2nnc(C(C)C)s2)n1	13.1 µM (active)
CCS(=O)(=O)c1ncc(Cl)c(C(=O)NCc2ccc(OC)cc2)n1	3.29 µM (active)
CC(=O)c1ccc(NC(=O)CC2Nc3cccc4cccc(c34)NC2=O)cc1 (stereo not drawn)	inactive
Cc1ccccc1Nc1c(-c2c[nH]c3ccccc23)nc2cccc(C)n12	inactive
CCC1CCCCN1CCCNC(=O)c1ccc2c(c1)N(Cc1cccc(Cl)c1)C(=O)c1ccccc1S2(=O)=O (stereo not drawn)	inactive
CC1CCCN(CCCNC(=O)c2ccc3c(c2)N(Cc2cccc(Cl)c2)C(=O)c2ccccc2S3(=O)=O)C1 (stereo not drawn)	inactive
O=C(Cn1cc(SCc2ccccc2)c2ccccc21)N1CCCCC1	inactive
CCCCN1C(C(=O)c2ccccc2)=C(OC(C)=O)c2ccccc2S1(=O)=O	inactive
COc1ccc(-n2c(SCCC(C)C)nc3sc4c(c3c2=O)CC(C(C)C)OC4)cc1 (stereo not drawn)	inactive
O=C(NCC1CCN(Cc2cccc(F)c2)CC1)c1cc2ccc3cccnc3c2[nH]1	inactive
CCN(Cc1ccccc1)Cc1c(O)ccc2oc(C)c(C(=O)Nc3ccc(C)cc3C)c12	inactive
COc1ccc(CNC(=O)C2CCC(CNS(=O)(=O)c3cccs3)CC2)cc1 (stereo not drawn)	inactive
COc1ccc(Nc2nc(Nc3ccc(OC)cc3OC)nc(N3CCOCC3)n2)c(OC)c1	1.31 µM (active)
CCOC(=O)c1c(-c2ccccc2)oc2ccc(N(C(C)=O)S(=O)(=O)c3ccc(CC)cc3)cc12	inactive
Cc1ccc(Sc2c(C)nn(C(=O)COc3ccccc3)c2C)cc1	6.56 µM (active)
CCS(=O)(=O)c1ncc(Cl)c(C(=O)N(Cc2ccccc2)c2ccc(OC)cc2)n1	3.29 µM (active)

Structure (SMILES)	Potency
O=S(=O)(c1ccccc1F)N1CCC(Oc2ccc(-n3cnnn3)cc2)CC1	inactive
COc1ccc(N2CCN(C(=O)C(C)n3nc(C)c4sc5ccccc5c4c3=O)CC2)cc1 (stereo not drawn)	1.85 µM (active)
Fc1ccc(C2=NC(c3cccc(C(F)(F)F)c3)=Nc3ccccc3N2)cc1	inactive
COc1cc(Nc2nc(SCC(=O)c3ccc(Cl)c(Cl)c3)nc3ccccc23)cc(OC)c1	inactive
CCOc1cccc(NC(=O)CSc2ncc(-c3ccc(Cl)cc3)[nH]2)c1	inactive
Cc1ccc2onc(CC(=O)Nc3cccc(C(F)(F)F)c3)c2c1	inactive
CCc1cnc2c(c1SCC(=O)NCc1ccccc1)c(=O)n(C)c(=O)n2C	inactive
Cc1ccc(OCC(=O)Nc2ccc3nc(Nc4cccc(Cl)c4)cc(C)c3c2)cc1	14.7 µM (active)
COc1ccccc1CNC(=O)c1ccc2c(c1)CCN2S(=O)(=O)c1ccccc1	inactive
CCCC1=Nc2cc(C(=O)NCCOC)ccc2Sc2ccccc21	inactive
Cc1nnc(N2CCCC(C(=O)Nc3cc(F)ccc3F)C2)c2nn(-c3ccccc3)c(C)c12 (stereo not drawn)	inactive
CC(C)c1ccc(NC(=O)c2ccc3c(c2)CCCN3S(C)(=O)=O)cc1	inactive
COc1ccc(OC)c(NC(=O)CN2C(=O)COc3ccc(S(=O)(=O)NC4CCCC4)cc32)c1	inactive
COc1ccc(-c2cc(NCc3ccc(C)cc3)n3cnnc3n2)cc1	inactive
CCCCN1C(=O)c2[nH]nc(-c3ccccc3O)c2C1c1cccc(OCc2ccccc2)c1 (stereo not drawn)	20.7 µM (active)
Cc1cccc(-c2nc3cc(NC(=O)Cc4ccc(Cl)cc4)ccc3o2)c1	inactive
CCCCN(C)CCCNC(=O)C1CCN(c2nc3ccc(CC)cc3s2)CC1	5.21 µM (active)
COc1ccc(CC(=O)Nc2sc3c(c2C(=O)Nc2cccc(C)c2)CCCCC3)cc1	11.7 µM (active)
Cc1cc(N2CCN(C)CC2)nc2ccc(NC(=O)c3ccc(C(C)(C)C)cc3)cc12	1.85 µM (active)
Cc1ccccc1NC(=O)CSc1nc2ccc(NC(=O)c3ccccc3)cc2s1	inactive
CCCC(=O)Nc1nnc(SCc2cc(=O)c3ccc(C)cc3[nH]2)s1	3.69 µM (active)
